NTR1 ag = NTR1 (human) agonism | P30989 | NTR1-U2OS beta-arrestin-GFP spot imaging, agonist mode | activation, % at 20 µM | 330,000 compounds, 0.17% hits | AID 493036;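 active = activation at or above 40% of the spot to cytoplasm intensity ratio, with at least 20 cells analyzed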;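 also: 0% = DMSO without peptide and 100% = 100 nM NTR1 peptide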
m5-HT2A agonist = agonists of mouse serotonin 5-HT2A receptor (HTR2A); CHO-K1 mHTR2A beta-arrestin complementation, luminescence; percent of 30 µM serotonin response; activation, % at 7.6 µM; 360,000 compounds, 0.66% hits;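 active = activation above a run cutoff, the mean activation of all tested compounds plus 3 SD, cut at about 14% in these data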;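 also: 0% = plate median of compound wells and 100% = 30 µM serotonin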
Target sequence (P35363 whole entry, looked up): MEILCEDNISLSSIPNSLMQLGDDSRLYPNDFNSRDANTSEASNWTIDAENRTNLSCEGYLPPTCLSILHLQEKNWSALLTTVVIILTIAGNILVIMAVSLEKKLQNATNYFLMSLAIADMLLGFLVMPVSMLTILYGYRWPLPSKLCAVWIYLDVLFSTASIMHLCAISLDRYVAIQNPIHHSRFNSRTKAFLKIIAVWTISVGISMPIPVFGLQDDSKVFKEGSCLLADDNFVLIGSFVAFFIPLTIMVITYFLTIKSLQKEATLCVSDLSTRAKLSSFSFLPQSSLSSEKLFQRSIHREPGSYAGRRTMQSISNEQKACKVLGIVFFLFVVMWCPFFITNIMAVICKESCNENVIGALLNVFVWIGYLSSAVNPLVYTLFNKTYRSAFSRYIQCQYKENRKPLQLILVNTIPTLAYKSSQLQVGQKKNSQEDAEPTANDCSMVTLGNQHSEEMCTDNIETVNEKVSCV
Exocytosis inh = lytic granule exocytosis inhibition; TALL-104 LAMP-1 surface exposure, flow cytometry; cells stimulated with thapsigargin and PMA; inhibition, % at 10 µM; 360,000 compounds, 0.66% hits; AID 651702;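 active = inhibition above about 55%, limit read from the data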
Beta2AR agonist = human beta-2 adrenergic receptor agonism by FAP | response, % (test concentration not listed) | 340,000 compounds, 0.43% hits | Am2.2-beta2AR cells, FAP receptor internalization, flow cytometry | AID 504454 | P07550;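 active = response above a set limit, near 3 SD of response in nonfluorescent compounds, cut at about 42% in these data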
ABHD5-PLIN5 inh = ABHD5-PLIN5 protein interaction inhibition | AID 602281 | 360,000 compounds, 0.78% hits | Split G. princeps luciferase complementation, luminescence, 4 h | Q00G26+Q8WTS1 | inhibition, % at 4 µM;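 active = inhibition above the mean inhibition across every tested compound plus 3 SD, cut at about 22% in these data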;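 also: 0% = DMSO only wells and the 100% control is not disclosed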
MOR ag counter = OPRM1 agonism in mouse HTR2A counterscreen; shares compounds with m5-HT2A agonist; U2OS OPRM1 beta-arrestin PathHunter, luminescence; DMSO 0%, DAMGO 9.3 µM 100%; 2,300 compounds, 5.3% hits; AID 624380; activation, % at 9.3 µM;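 active = mean activation above the mean of DMSO-only wells plus 3 SD, cut at about 0.5% in these data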
HTR2A ag conf = mouse HTR2A agonism confirmed; shares compounds with m5-HT2A agonist; CHO-K1 PathHunter beta-arrestin recruitment, luminescence; DMSO 0%, 30 µM serotonin 100%; activation, % at 7.6 µM; 2,300 compounds, 19% hits; AID 624381;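 active = mean activation across triplicates above the hit threshold derived in the original primary screen, cut at about 15% in these data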
Active calls of the source: *; . = no result given. Shown are actives, neighbours in structure and some others; about 2.3% of the full set was active somewhere.

SMILES	NTR1 ag	m5-HT2A agonist	Exocytosis inh	Beta2AR agonist	ABHD5-PLIN5 inh	MOR ag counter	HTR2A ag conf
Cc1cccc(CN2CCN(C3CN(Cc4ccc(F)cc4)S(=O)(=O)C3)CC2)c1 (configuration not stated)	.	18*	1	.	6	-1	1
COCCNc1nc(Nc2ccc(C#N)cc2)c2sccc2n1	.	0	-3	.	1	.	.
COc1cc(CCCN2C(N)=NC[C@@H]2Cc2ccc(O)cc2)cc(OC)c1OC	-6	1	-4	1	12	.	.
c1cncc(-c2nc(NCC3COc4ccccc4O3)c3ccccc3n2)c1 (configuration not stated)	9	4	23	24	13	.	.
Cc1ccc(C(=O)N/C(=C/c2ccc(-c3cccc([N+](=O)[O-])c3)o2)C(=O)NC(C)C)cc1	2	21*	2	-12	9	0	1
O=C(NC1CC2CCC(C1)N2Cc1ccccc1)c1ccccc1Cl (configuration not stated)	0	5	-6	-4	6	.	.
O=C(Nc1cccc(C(F)(F)F)c1)c1csc(-c2ccncc2)n1	2	-3	0	-3	8	.	.
CCOC(=O)c1cccc(NC(=O)/C=C/c2cccc([N+](=O)[O-])c2)c1	7	3	4	2	4	.	.
COc1cccc(C(O)c2nc(-c3ccc(N(C)C)cc3)cs2)c1 (configuration not stated)	.	7	-1	.	-3	.	.
CCc1ccc(CN2CCN(C(=O)c3ccco3)CC2)cc1	1	15*	-2	-3	0	-1	123*
O=C(OCC(=O)N1CCc2ccccc21)c1ccccc1	0	5	0	-1	-3	.	.
Cc1ccc2nc3n(c(=O)c2c1)-c1ncccc1C(=O)NC3Cc1ccc(O)cc1 (configuration not stated)	.	-10	-3	.	2	.	.
O=C(N/N=C/c1cn(-c2ccccc2)nc1-c1cc2ccccc2o1)c1ccncc1	9	-1	11	8	5	.	.
CCOc1cc(N2CCOCC2)c(OCC)cc1NC(=O)CN1C(=O)NC2(CCCCCCC2)C1=O	-1	5	1	-3	5	.	.
Cc1ccc(NS(=O)(=O)c2ccc(C(=O)Nc3nncs3)cc2)cc1	1	3	16	11	-7	.	.
CCOC(=O)C1CCN(c2nc(C)cc(C)c2C#N)CC1	2	16*	0	4	-2	0	-3
CC(=O)/C(C(=N)N1CCN(c2cccc(Cl)c2)CC1)=C(\C)O	3	18*	5	5	-3	-1	-2
CC(NC(=O)Nc1ccccc1C(F)(F)F)C1CCCO1 (configuration not stated)	-1	26*	-1	5	-2	0	3
O=C(O)/C=C/C(=O)N1CCN(c2cccc(Cl)c2)CC1	0	31*	8	8	13	-1	4
Cc1csc(NC(=O)CSc2ncn(-c3ccccc3)n2)n1	0	21*	0	-12	0	0	0
O=C(CSCc1c(Cl)cccc1Cl)Nc1nccs1	2	-2	-3	-7	-1	.	.
O=C(CN1C(=O)C2CC=CCC2C1=O)Nc1nc2ccccc2s1 (configuration not stated)	0	16*	-7	-4	5	-1	-2
Cc1noc(NS(=O)(=O)c2ccc(NC(=O)CC34CC5CC(CC(Br)(C5)C3)C4)cc2)c1C	6	7	0	5	5	.	.
Cc1cc(C)c(C)c(Cn2c(CO)nc3ccccc32)c1C	2	15*	-1	0	1	0	-1
Cc1cccn2c(=O)nc(SCC(=O)NC3CCCCC3)nc12	-1	6	2	-6	-7	.	.
SMILES	NTR1 ag	m5-HT2A agonist	Exocytosis inh	Beta2AR agonist	ABHD5-PLIN5 inh	MOR ag counter	HTR2A ag conf
CCOc1ccc(-n2c(=S)sc3c(=O)[nH]c(SCC(=O)C(C)(C)C)nc32)cc1	4	17*	-3	1	-7	-1	0
CN1C(=O)CC(Sc2ncccc2C(=O)O)C1=O (configuration not stated)	1	15*	2	0	2	-1	1
CN(Cc1ccccc1)S(=O)(=O)c1ccc(Cl)c(C(=O)OCC(=O)NC2CCS(=O)(=O)C2)c1 (configuration not stated)	-1	5	0	4	-3	.	.
Cc1nc2c(c(C)nn2-c2ccccc2)c(C)c1CCC(=O)NCCCOC(C)C	1	-3	2	-9	-1	.	.
COc1cc2[nH]c(=S)n(Cc3cccs3)c(=O)c2cc1OC	3	19*	1	-3	-1	-1	-2
COc1ccccc1-c1c(C(F)(F)F)oc2cc(OS(C)(=O)=O)ccc2c1=O	4	26*	5	-3	5	0	-2
O=C(NCc1ccccc1)N1CCN(c2ccc(F)cc2)CC1	-3	0	-2	18	-4	.	.
Cc1ccc(S(=O)(=O)N2CCOCC2)cc1NC(=O)COC(=O)c1cc(=O)c2ccccc2o1	1	-2	-5	2	1	.	.
CCCC1CCc2c(sc(N)c2C(N)=O)C1 (configuration not stated)	1	-2	2	-4	-15	.	.
O=C(CCN1C(=O)/C(=C/c2ccccc2F)SC1=S)NCCc1ccc(O)cc1	5	-10	1	-2	-2	.	.
COC(=O)c1cc(NC(=O)c2c(F)c(F)c(F)c(F)c2F)cc(C(=O)OC)c1	2	18*	-2	5	-4	0	6
FC(F)(F)Oc1ccc(Nc2nc(N3CCOCC3)nc(N3CCOCC3)n2)cc1	8	15*	15	13	7	0	-4
CC(C)c1ccc(NC2CCCN(C(=O)c3ccc4nccnc4c3)C2)cc1 (configuration not stated)	1	21*	6	6	-2	0	-3
O=C1NC[C@H](Cc2ccccc2)N(C[C@H]2CCCN2C[C@H](Cc2ccc(O)cc2)N2C[C@H](Cc3ccc(O)cc3)N(CC3CCCCCC3)C(=O)C2=O)C1=O	.	26*	-9	-1	5	-1	73*
N#CCc1ccc(NS(=O)(=O)c2ccc(C3CCCCC3)cc2)cc1	.	-1	6	-1	-3	.	.
CCOc1ccc(NC(=O)COC(=O)CN2CCCCCC2=O)cc1	-1	-2	5	-3	-8	.	.
CCOC(=O)C1(C)CCCCCN1C(=O)c1ccc(OC)cc1 (configuration not stated)	.	16*	3	.	5	-1	-4
O=C(NNC(=O)C1CCN(c2ncccn2)CC1)c1ccncc1	1	6	1	-8	2	.	.
COc1cc2c3nnc(-c4ccccc4)c-3cn(Cc3ccc(F)cc3)c2cc1OC	12	32*	7	-58	13	0	21*
CC(C)NNC(=O)c1ccncc1	-1	28*	2	-9	2	-1	45*
